ChEMBL document CHEMBL4513216, “Probing the Open Global Health Chemical Diversity Library for Multistage-Active Starting Points for Next-Generation Antimalarials” (ACS Infect Dis, 2020)
Out of some 69,000 compounds screened, about 8,600 (12%) showed an effect of 50% or more. The sample holds strong results, similar compounds and a random draw of the others, so the mix is not that of the screen.

system: Plasmodium berghei; experiment: Screen against P. berghei liver stage (PbLuc), transformed with Luciferase, at 10uM; assay type: functional, HepG2; conditions: tested at 10 uM

Structure (SMILES) | INHIBITION [%]
OCCN1CCN(Cc2coc(-c3cccc(Cl)c3)n2)CC1 | 33.3
COc1cc(CN(C)C(=O)NC2CC2)ccc1SC | 14.3
Cc1nn(C)c2cn(C(C)C(=O)NCc3ccccn3)nc12 (configuration not stated) | 55.7
Cc1ncsc1CCC(=O)N(C)Cc1nc2ccccc2n1C | 14.6
O=C(NC1CC1)c1cnc2n1CCCC2 | -40.6
Cn1ccc(C(=O)N2CCN(CC(O)C(C)(C)C)CC2)cc1=O (configuration not stated) | 25.6
Cc1ncc(CN2CCOC(c3ccc(-c4cnn(C)c4)cn3)C2)s1 (configuration not stated) | -6.92
CSCCC(NC(N)=O)C(=O)NCc1cnn(-c2ccccc2)c1 (configuration not stated) | 29.8
O=C(Nc1ccccc1Cn1cccn1)N1CCC(N2CCCC2)C1 (configuration not stated) | 5.42
COCCC(=O)N1CCCC(CCC(=O)NCc2ccccc2F)C1 (configuration not stated) | -4.12
CC(C)(C)OC(=O)N1CCC(C(=O)NCc2cc3ccccc3[nH]2)C1 (configuration not stated) | -8.4
CN1CC[C@H](c2nnc(-c3cncn3C)o2)C1 | 61.5
CSc1ccc(CNC(c2ccccc2)c2nccn2C)cc1 (configuration not stated) | 79.1
O=C(O)[C@@H]1CN(C(=O)c2ccc(O)cc2)C[C@H]1c1cccc(F)c1 | -19.5
Cc1nn(-c2cc(Cl)cc(Cl)c2)c(C)c1CCC(=O)O | 46.1
Cc1nnc(N2CCOC(Cn3cccn3)C2)c(C#N)c1C (configuration not stated) | 17.8
CCn1nc(C)c2nc(C(C)C)nc(N3CCOCC3)c21 | -38.8
Cc1cncc(C(=O)N2CCC3(CCCN(c4nncs4)C3)C2)c1 (configuration not stated) | 41.2
Cc1cc(N(C)C)nc(C2CCCN2)n1 (configuration not stated) | 15.5
O=C(NC1CC1)c1cc(Sc2ncccn2)ccn1 | -17.1
c1cncc(-c2ncnc3c2CCN(Cc2ccsc2)CC3)c1 | 3.58
Cc1ccc(CC(=O)N2CCCC(c3cc(C(N)=O)[nH]n3)C2)cn1 (configuration not stated) | 39.35
Cc1nn(C)c(Cl)c1C1CCCN1Cc1cccc(C(N)=O)c1 (configuration not stated) | 11.2
Cc1nccn1-c1nccnc1C1CCCN(C)C1 (configuration not stated) | 34.55
CN(Cc1ccc(C(=O)Nc2sccc2C#N)cc1)Cc1ccno1 | 15.9
CC(C)CC(C)NCc1cccnc1N1CCN(c2ccccn2)CC1 (configuration not stated) | 9.56

Structure (SMILES) | INHIBITION [%]
CN(C)C[C@]12COC[C@H]1CN(Cc1ccc3ccccc3n1)C2 | 4.02
Cc1ccc(CC(=O)N2CCCC(c3nccs3)C2)cn1 (configuration not stated) | 3.4
O=C(NCc1cccnc1)[C@@H]1CC[C@@H]2[C@@H](CCN2c2ncccn2)O1 | 96.3
CC(=O)N1CCN(Cc2ccc3c(c2)OCCO3)CC(O)C1 (configuration not stated) | 15.8
CC(C)c1noc(C2CCCN2S(=O)(=O)N2CCCCCC2)n1 (configuration not stated) | -31.7
CC(C)c1noc(CS(=O)(=O)CC(=O)NCCOc2ccccc2)n1 | 61.5
NC(=O)C1CCN(C(=O)CCCc2nnc(-c3ccccc3)o2)CC1 | 33.7
O=C(CCc1ccccc1F)NS(=O)(=O)c1ccc2c(c1)OCCCO2 | 16
Cc1ccc(NC(=O)N(C)Cc2cnn(C)c2)cc1OCC(F)F | 52.7
CCOc1ccc(OC2CCCN(c3cnn(C)c3)C2=O)cc1 (configuration not stated) | 25.8
COc1nn(C)c2c1CCCN(C(=O)c1ccsc1)C2 | -15.7
CN1CCCCC1C(=O)N1CCN(c2ccccc2C#N)CC1 (configuration not stated) | 39.6
Cn1cnnc1S(=O)(=O)C1CCN(C(=O)c2cccs2)CC1 | 41.8
CC1(C(=O)N2CCOCC2)CNCCO1 (configuration not stated) | 6.9
Cc1nn(C)cc1CN(Cc1ccccn1)Cc1ccccc1Cl | 48
CN(C)Cc1cnc2n1CCN(Cc1ccsc1)CC2 | 16.8
Cc1ccc(CNC(=O)NC2CCCc3c2cnn3CCO)cn1 (configuration not stated) | 53.4
Cc1nc(CN(C)C2CCN(Cc3ccc4ccccc4n3)C2)no1 (configuration not stated) | 70.1
CCOCC1c2c(ncn2C(C)C)CCN1C(=O)C1CC1 (configuration not stated) | 76.4
O=C(c1ccncc1)N1C[C@H]2CC[C@@H](C1)N(C(=O)C1CCCC1)C2 | -3.48
Cc1nc(C2CCCN(C(=O)CO)C2)cc(N2CCOCC2)n1 (configuration not stated) | -1.53
O=C(Cn1cccn1)N(CCO)CCSc1ccc(Cl)cc1 | 24.7
CSc1ccccc1CN1C[C@H]2CC[C@@H](C1)N(CC1CC1)C2=O | 28.3
Cc1ccc(N2CCN(C(=O)CCc3n[nH]c(C)n3)CC2=O)cc1 | 2.7
Cc1c(C)n(CC(O)CN2CCOCC2)c2c(Cl)cccc12 (configuration not stated) | 56.5
O=C(CC1CC1)NC1CCc2c(ccc(=O)n2CC2CC2)C1 (configuration not stated) | -5.63
